# Measurements taken from paper PMC7862700, “An all-to-all approach to the identification of sequence-specific readers for epigenetic DNA modifications on cytosine”.
# Legend:
# Test in all cases: DAPPL (digital affinity profiling via proximity ligation, sequencing); 10 mM Tris-HCl pH 7.5, 50 mM NaCl, 1 mM DTT, 4% glycerol, room temperature, 30 min; GST-TFs on glutathione beads, 16-mer random dsDNA library, 0.1% formaldehyde crosslink after washing; high values mean tight binding
# FEV = target: T1, FEV (Homo sapiens, UniProt Q99581 1-238); settings: protein: recombinant; tags: N-terminal GST; dsDNA, one strand shown
# T1 sequence: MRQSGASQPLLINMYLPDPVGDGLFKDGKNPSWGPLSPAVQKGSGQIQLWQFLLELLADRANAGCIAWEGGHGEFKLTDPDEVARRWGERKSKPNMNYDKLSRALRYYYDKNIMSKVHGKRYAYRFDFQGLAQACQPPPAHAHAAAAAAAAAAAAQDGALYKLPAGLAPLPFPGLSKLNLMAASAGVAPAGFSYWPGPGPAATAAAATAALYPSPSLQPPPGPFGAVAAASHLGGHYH
# In short: (§1)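 Binding signal is each hexamer's read frequency for a factor divided by its frequency in the tag-only sample. The factors were GST-fused human transcription factors from yeast, captured on glutathione beads, DNA-barcoded and pooled with that sample. Pools were incubated with 200 nmole of a random double-stranded 16-mer DNA library in Tris/NaCl/DTT/glycerol buffer at room temperature for 30 min, then washed, crosslinked with 0.1% formaldehyde, proximity-ligated with BsaI/T4 ligase (1 h, 37 °C), PCR-amplified and sequenced on an Illumina NextSeq500.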
# ETV5 = ETV5 (Homo sapiens, UniProt P41161 1-510); settings: protein: recombinant; tags: N-terminal GST; dsDNA, one strand shown
# ETV5, sequence (P41161 whole entry): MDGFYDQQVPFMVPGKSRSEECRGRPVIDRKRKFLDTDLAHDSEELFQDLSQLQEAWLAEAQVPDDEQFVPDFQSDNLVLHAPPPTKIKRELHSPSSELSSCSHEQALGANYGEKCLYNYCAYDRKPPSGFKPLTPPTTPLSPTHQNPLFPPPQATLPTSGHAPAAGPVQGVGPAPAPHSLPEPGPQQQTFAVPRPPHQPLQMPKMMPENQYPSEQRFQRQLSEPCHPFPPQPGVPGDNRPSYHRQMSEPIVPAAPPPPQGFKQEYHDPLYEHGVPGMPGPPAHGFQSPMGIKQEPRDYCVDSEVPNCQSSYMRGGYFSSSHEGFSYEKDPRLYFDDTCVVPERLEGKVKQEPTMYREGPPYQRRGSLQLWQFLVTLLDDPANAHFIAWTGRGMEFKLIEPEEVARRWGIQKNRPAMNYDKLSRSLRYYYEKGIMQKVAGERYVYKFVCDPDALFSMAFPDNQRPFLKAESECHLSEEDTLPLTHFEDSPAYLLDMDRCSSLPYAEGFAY
# In short: as §1
# HSF1 = HSF1 (Homo sapiens, UniProt Q00613 1-529); settings: protein: recombinant; tags: N-terminal GST; chain copies: 3; dsDNA, one strand shown
# HSF1, sequence (Q00613 whole entry): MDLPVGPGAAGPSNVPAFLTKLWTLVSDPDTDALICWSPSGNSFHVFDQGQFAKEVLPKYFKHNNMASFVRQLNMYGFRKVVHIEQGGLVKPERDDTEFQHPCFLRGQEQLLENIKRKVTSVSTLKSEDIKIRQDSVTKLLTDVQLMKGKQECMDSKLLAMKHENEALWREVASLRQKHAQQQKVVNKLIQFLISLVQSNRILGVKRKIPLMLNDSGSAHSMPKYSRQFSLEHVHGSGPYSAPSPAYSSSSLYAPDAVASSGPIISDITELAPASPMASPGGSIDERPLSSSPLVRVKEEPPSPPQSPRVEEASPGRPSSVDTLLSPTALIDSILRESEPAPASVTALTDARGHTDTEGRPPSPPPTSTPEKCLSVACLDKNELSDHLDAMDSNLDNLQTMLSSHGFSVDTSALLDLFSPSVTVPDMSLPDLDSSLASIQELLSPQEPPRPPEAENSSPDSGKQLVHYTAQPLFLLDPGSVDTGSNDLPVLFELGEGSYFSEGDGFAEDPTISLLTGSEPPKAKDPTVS
# In short: as §1
# SPIC = target: T2, SPIC (Homo sapiens, UniProt Q8N5J4 1-248); settings: protein: recombinant; tags: N-terminal GST; dsDNA, one strand shown
# T2 sequence: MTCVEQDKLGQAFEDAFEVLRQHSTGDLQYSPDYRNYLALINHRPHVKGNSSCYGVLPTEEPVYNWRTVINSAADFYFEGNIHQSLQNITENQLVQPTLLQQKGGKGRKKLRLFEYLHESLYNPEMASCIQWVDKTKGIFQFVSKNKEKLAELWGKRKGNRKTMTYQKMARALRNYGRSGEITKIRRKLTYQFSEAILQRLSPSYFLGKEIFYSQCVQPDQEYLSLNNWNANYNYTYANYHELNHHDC
# In short: as §1
# ELF4 = ELF4 (Homo sapiens, UniProt Q99607 1-663); settings: protein: recombinant; tags: N-terminal GST; dsDNA, one strand shown
# ELF4, sequence (Q99607 whole entry): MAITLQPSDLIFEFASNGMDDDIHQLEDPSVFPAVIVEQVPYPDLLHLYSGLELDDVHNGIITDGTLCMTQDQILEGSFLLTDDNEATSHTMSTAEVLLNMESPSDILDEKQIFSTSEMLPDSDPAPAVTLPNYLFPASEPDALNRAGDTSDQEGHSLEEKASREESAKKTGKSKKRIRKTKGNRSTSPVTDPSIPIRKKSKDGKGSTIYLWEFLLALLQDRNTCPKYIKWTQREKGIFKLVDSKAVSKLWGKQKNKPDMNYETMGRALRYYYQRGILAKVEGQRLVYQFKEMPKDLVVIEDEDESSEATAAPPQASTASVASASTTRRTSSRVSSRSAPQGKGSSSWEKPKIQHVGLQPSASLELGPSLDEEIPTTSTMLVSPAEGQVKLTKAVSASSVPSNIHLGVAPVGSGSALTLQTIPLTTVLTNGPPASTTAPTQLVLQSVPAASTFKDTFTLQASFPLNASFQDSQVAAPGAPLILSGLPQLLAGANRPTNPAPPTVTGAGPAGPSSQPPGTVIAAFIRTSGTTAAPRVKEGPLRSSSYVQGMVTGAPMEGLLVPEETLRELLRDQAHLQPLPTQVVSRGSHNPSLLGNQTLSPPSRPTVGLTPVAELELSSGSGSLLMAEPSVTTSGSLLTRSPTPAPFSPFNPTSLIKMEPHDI
# In short: as §1
# ELK4 = target: T3, ELK4 (Homo sapiens, UniProt P28324-2 1-405); settings: protein: recombinant; tags: N-terminal GST; dsDNA, one strand shown
# T3 sequence: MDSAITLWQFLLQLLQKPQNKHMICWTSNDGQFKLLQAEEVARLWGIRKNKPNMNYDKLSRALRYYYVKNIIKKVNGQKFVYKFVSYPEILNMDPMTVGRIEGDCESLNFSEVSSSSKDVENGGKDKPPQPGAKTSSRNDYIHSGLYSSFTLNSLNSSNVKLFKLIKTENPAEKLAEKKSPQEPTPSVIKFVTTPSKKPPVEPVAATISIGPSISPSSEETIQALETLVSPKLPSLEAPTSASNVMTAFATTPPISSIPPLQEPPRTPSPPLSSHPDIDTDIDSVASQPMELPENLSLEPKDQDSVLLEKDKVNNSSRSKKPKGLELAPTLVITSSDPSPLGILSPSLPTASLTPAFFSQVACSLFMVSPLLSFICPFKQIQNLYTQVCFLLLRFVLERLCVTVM
# In short: as §1
# ETV2 = target: T4, ETV2 (Homo sapiens, UniProt O00321 1-342); settings: protein: recombinant; tags: N-terminal GST; dsDNA, one strand shown
# T4 sequence: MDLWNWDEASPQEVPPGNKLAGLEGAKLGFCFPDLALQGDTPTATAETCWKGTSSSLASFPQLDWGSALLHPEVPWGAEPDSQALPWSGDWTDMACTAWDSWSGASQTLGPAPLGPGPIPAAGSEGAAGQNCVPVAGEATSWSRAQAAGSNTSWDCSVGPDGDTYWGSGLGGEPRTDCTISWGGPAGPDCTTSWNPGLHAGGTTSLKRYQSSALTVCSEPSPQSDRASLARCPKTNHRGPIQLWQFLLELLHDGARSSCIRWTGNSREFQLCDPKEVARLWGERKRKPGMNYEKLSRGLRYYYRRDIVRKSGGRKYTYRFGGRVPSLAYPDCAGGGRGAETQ
# In short: as §1
# ELF3 = target: T5, ELF3 (Homo sapiens, UniProt P78545 1-371); settings: protein: recombinant; tags: N-terminal GST; dsDNA, one strand shown
# T5 sequence: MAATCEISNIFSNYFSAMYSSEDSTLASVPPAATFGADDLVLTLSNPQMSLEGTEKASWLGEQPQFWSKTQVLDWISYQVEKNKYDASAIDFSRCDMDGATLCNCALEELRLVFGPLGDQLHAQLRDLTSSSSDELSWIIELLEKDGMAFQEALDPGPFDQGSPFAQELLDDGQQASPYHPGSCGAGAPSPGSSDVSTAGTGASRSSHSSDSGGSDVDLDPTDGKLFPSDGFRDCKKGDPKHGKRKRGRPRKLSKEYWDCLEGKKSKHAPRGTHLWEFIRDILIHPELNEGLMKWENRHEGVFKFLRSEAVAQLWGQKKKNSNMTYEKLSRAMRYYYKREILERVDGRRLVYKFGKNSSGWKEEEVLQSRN
# In short: as §1
# CRX = CRX (Homo sapiens, UniProt O43186 1-299); settings: protein: recombinant; tags: N-terminal GST; dsDNA, one strand shown
# CRX, sequence (O43186 whole entry): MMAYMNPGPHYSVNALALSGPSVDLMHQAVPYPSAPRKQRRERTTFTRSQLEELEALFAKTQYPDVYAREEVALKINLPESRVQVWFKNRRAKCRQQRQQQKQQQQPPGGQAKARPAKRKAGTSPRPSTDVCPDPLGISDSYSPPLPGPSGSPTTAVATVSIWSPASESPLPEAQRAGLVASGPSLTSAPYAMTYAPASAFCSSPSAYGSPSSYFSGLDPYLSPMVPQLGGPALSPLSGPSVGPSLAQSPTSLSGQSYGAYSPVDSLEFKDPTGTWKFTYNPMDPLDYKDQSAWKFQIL
# In short: as §1
# ETV1 = ETV1 (Homo sapiens, UniProt P50549 1-477); settings: protein: recombinant; tags: N-terminal GST; dsDNA, one strand shown
# ETV1, sequence (P50549 whole entry): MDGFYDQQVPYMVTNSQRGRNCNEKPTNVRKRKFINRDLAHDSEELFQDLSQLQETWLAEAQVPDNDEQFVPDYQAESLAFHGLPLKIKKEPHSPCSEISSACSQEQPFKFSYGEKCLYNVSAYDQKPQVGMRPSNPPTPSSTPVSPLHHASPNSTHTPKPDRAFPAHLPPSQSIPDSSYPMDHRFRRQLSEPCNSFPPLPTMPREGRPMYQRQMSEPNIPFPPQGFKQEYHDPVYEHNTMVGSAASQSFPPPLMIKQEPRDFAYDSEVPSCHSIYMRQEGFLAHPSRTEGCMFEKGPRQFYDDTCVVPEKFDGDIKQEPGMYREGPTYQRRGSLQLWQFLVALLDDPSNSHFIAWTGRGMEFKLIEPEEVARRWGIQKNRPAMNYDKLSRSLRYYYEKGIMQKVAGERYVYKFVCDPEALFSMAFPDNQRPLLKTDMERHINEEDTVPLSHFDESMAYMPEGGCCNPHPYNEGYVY
# In short: as §1
# ERF = target: T6, ERF (Homo sapiens, UniProt P50548 1-548); settings: protein: recombinant; tags: N-terminal GST; dsDNA, one strand shown
# T6 sequence: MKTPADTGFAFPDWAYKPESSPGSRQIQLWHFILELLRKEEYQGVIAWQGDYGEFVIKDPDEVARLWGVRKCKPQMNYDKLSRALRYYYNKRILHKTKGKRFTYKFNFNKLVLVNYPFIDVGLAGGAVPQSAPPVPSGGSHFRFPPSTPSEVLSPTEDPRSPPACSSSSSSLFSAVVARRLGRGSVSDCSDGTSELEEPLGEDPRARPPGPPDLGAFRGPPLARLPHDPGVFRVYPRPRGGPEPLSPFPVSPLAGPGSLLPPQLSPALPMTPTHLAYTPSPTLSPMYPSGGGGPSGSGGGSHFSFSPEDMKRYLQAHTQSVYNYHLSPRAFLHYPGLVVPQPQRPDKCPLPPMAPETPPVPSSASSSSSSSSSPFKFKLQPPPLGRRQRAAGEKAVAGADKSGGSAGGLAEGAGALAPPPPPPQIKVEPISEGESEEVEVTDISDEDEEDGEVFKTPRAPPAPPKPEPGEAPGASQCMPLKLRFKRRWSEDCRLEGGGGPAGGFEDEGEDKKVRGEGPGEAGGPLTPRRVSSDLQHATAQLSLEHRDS
# In short: as §1
# ETV3L = target: T7, ETV3L (Homo sapiens, UniProt Q6ZN32 1-361); settings: protein: recombinant; tags: N-terminal GST; dsDNA, one strand shown
# T7 sequence: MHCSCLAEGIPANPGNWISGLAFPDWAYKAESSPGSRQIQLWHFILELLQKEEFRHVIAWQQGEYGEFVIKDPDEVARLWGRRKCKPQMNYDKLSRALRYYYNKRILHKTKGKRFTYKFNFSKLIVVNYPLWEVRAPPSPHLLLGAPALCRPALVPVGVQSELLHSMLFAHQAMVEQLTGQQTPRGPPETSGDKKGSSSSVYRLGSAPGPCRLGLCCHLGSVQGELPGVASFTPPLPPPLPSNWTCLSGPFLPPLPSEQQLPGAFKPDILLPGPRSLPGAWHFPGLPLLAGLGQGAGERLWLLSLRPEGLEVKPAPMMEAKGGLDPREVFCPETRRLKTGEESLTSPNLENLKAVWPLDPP
# In short: as §1
# ETS2 = target: T8, ETS2 (Homo sapiens, UniProt P15036 1-469); settings: protein: recombinant; tags: N-terminal GST; dsDNA, one strand shown
# T8 sequence: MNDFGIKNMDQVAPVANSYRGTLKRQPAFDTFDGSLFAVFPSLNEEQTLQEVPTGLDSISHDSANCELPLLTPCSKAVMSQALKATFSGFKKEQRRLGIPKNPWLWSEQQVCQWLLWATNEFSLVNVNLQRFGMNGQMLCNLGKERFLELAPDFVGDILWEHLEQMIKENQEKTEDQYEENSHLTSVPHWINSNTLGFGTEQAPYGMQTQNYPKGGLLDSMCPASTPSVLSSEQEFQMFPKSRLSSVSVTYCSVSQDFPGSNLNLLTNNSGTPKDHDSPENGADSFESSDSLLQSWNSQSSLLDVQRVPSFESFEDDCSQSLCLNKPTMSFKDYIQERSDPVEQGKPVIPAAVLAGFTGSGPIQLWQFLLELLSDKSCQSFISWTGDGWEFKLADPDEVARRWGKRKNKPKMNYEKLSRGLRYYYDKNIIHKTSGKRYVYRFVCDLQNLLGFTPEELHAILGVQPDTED
# In short: as §1
# SPDEF = target: T9, SPDEF (Homo sapiens, UniProt O95238 1-335); settings: protein: recombinant; tags: N-terminal GST; dsDNA, one strand shown
# T9 sequence: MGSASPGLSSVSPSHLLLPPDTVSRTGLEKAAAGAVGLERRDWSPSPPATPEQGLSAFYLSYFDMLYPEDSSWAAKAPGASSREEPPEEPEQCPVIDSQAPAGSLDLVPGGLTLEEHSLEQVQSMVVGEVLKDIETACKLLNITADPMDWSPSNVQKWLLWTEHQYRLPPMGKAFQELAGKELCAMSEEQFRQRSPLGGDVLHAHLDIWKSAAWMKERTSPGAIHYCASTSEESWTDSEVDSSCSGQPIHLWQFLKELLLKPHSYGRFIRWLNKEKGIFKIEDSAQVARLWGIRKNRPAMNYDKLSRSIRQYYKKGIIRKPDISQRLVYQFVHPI
# In short: as §1
# ETV7 = target: T10, ETV7 (Homo sapiens, UniProt Q9Y603 1-341); settings: protein: recombinant; tags: N-terminal GST; dsDNA, one strand shown
# T10 sequence: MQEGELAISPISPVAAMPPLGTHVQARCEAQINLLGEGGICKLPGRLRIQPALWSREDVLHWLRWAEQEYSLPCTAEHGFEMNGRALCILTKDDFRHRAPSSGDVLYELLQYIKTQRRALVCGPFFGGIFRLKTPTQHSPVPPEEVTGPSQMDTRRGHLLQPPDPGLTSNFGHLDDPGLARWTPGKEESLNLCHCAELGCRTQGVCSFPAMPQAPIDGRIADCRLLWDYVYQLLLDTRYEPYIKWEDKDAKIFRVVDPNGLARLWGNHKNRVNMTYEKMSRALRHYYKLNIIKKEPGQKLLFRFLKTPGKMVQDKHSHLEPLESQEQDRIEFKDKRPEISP
# In short: as §1
# ELF5 = target: T11, ELF5 (Homo sapiens, UniProt Q9UKW6-2 1-255); settings: protein: recombinant; tags: N-terminal GST; dsDNA, one strand shown
# T11 sequence: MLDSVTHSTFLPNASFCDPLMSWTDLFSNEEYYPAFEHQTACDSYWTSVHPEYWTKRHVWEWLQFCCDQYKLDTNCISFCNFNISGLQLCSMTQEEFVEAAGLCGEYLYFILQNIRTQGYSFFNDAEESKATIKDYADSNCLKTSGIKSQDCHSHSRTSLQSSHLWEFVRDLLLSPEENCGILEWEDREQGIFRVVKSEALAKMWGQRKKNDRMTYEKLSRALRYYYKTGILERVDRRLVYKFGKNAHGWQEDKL
# In short: as §1
# ETV3 = target: T12, ETV3 (Homo sapiens, UniProt P41162-2 1-143); settings: protein: recombinant; tags: N-terminal GST; dsDNA, one strand shown
# T12 sequence: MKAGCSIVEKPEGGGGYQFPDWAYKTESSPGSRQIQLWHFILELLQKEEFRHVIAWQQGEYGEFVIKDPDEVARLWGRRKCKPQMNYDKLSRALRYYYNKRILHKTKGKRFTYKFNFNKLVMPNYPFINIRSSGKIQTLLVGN
# In short: as §1
# ETV6 = ETV6 (Homo sapiens, UniProt P41212 1-452); settings: protein: recombinant; tags: N-terminal GST; dsDNA, one strand shown
# ETV6, sequence (P41212 whole entry): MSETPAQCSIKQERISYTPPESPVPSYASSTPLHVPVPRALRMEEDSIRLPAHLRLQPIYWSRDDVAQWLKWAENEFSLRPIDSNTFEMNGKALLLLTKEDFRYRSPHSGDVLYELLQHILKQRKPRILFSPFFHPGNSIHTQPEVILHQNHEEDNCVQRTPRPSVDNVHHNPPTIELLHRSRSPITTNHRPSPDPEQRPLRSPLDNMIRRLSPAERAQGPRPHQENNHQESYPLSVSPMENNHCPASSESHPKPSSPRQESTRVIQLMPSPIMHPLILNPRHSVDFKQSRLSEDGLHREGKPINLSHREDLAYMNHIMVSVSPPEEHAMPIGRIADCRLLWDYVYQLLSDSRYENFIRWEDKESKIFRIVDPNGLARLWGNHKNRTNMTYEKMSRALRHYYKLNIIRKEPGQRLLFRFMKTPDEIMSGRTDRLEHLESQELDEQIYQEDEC
# In short: as §1
sequence,measurement,setting,value
TCTTCC,binding signal,FEV,"2.55 fold enrichment (6-mer frequency, TF over GST control)"
same,binding signal,ETV5,"2.85 fold enrichment (6-mer frequency, TF over GST control)"
same,binding signal,HSF1,"1.69 fold enrichment (6-mer frequency, TF over GST control)"
same,binding signal,SPIC,"2.31 fold enrichment (6-mer frequency, TF over GST control)"
same,binding signal,ELF4,"2.35 fold enrichment (6-mer frequency, TF over GST control)"
same,binding signal,ELK4,"2.38 fold enrichment (6-mer frequency, TF over GST control)"
same,binding signal,ETV2,"2.61 fold enrichment (6-mer frequency, TF over GST control)"
same,binding signal,ELF3,"2.33 fold enrichment (6-mer frequency, TF over GST control)"
same,binding signal,CRX,"1.34 fold enrichment (6-mer frequency, TF over GST control)"
same,binding signal,ETV1,"2.62 fold enrichment (6-mer frequency, TF over GST control)"
same,binding signal,ERF,"2.26 fold enrichment (6-mer frequency, TF over GST control)"
same,binding signal,ETV3L,"2.66 fold enrichment (6-mer frequency, TF over GST control)"
same,binding signal,ETS2,"2.8 fold enrichment (6-mer frequency, TF over GST control)"
same,binding signal,SPDEF,"2.45 fold enrichment (6-mer frequency, TF over GST control)"
same,binding signal,ETV7,"2.35 fold enrichment (6-mer frequency, TF over GST control)"
same,binding signal,ELF5,"4.14 fold enrichment (6-mer frequency, TF over GST control)"
same,binding signal,ETV3,"2.74 fold enrichment (6-mer frequency, TF over GST control)"
same,binding signal,ETV6,"2.8 fold enrichment (6-mer frequency, TF over GST control)"
